From PubChem BioAssay
MEP2 TOR yeast – yeast TOR pathway MEP2-GFP modulation | 0.51% of 330,000 active | AID 2016 | GFP response vs DMSO, % at 10 µM | S. cerevisiae MEP2-GFP strain, flow cytometry GFP, 3 h; 100% = DMSO control level;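 active = GFP response versus DMSO above a set limit, roughly screen mean plus 3 SD, cut at about 180% in these data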;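 note: median GFP fluorescence of the barcode-gated MEP2-GFP cells per well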
AGP1-GFP MLPCN – yeast TOR pathway AGP1-GFP modulation | GFP response vs DMSO, % at 10 µM | S. cerevisiae AGP1-GFP multiplex flow cytometry, 3 h; GFP as percent of DMSO wells | AID 2066 | 0.02% of 320,000 active;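 active = GFP response relative to DMSO above a set limit, near screen average plus 3 SD, cut at about 150% in these data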;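 note: median GFP channel fluorescence of the gated AGP1 strain per well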
RPL19A TOR yeast – alters RPL19A-GFP fluorescence in TOR pathway yeast screen; S. cerevisiae RPL19A-GFP strain, flow cytometry, 3 h; stronger effect = lower value; percent response vs DMSO, % at 10 µM; 0.3% of 330,000 active;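 active = percent response vs DMSO below 50%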;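 note: median channel GFP fluorescence of the barcoded RPL19A-GFP strain; lower means less RPL19A-GFP as with rapamycin TOR inhibition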
CIT2-GFP yeast – alters CIT2-GFP fluorescence in TOR pathway yeast screen. S. cerevisiae CIT2-GFP strain, flow cytometry, 3 h; 100 means same as DMSO wells. GFP response vs DMSO, % at 10 µM. 0.065% of 320,000 active. AID 2029;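 active = GFP response relative to DMSO above a set limit, near the screen mean plus 3 SD, cut at about 150% in these data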;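 note: ratio of well median GFP fluorescence to mean of DMSO wells on the plate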
LAP4 TOR yeast – yeast TOR pathway LAP4-GFP modulation. GFP response vs DMSO, % at 10 µM. 0.34% of 320,000 active. S. cerevisiae LAP4-GFP multiplex, flow cytometry GFP, 3 h; median GFP as percent of DMSO wells. AID 2023;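 active = GFP response vs DMSO above a set limit, about the screen mean plus 3 SD, cut at about 150% in these data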
LAP4-GFP pick2 – yeast LAP4-GFP modulation, second cherry pick; shares compounds with LAP4 TOR yeast; S. cerevisiae LAP4-GFP strain, flow cytometry GFP, 3 h; GFP response vs DMSO, % at 10 µM; 20% of 590 active;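 active = GFP signal as percent of the solvent control above about 150%, meaning raised reporter expression, limit read from the data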
MEP2 cherry2 – yeast MEP2-GFP modulation, second cherry pick. S. cerevisiae MEP2-GFP strain, flow cytometry GFP, 3 h. GFP response vs DMSO, % at 10 µM. 10% of 590 active. shares compounds with LAP4 TOR yeast;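 active = GFP signal above 150% of the solvent control wells, that is a rise of more than half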;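 note: median channel GFP fluorescence of all gated yeast cells per well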
RPL19A GFP CP2 – second confirmation of modulators of TOR reporter RPL19A-GFP in yeast; shares compounds with LAP4 TOR yeast; S. cerevisiae RPL19A-GFP strain, flow cytometry GFP, 3 h; stronger effect = lower value; 100% means same as DMSO wells; GFP response vs DMSO, % at 10 µM; 3% of 590 active; AID 2623;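 active = under 65% GFP response relative to DMSO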;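 note: median GFP channel fluorescence per well over the all cells gate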
CIT2-GFP pick2 – yeast CIT2-GFP TOR reporter modulation, second cherry pick | shares compounds with LAP4 TOR yeast | S. cerevisiae CIT2-GFP strain, flow cytometry GFP, 3 h; DMSO control wells read 100% | GFP response vs DMSO, % at 10 µM | AID 2624 | 8% of 590 active;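 active = GFP response vs DMSO above about 150%, limit read from the data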;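 note: median green fluorescence per well over all gated yeast cells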
AGP1-GFP pick2 – yeast AGP1-GFP TOR reporter modulation, second cherry pick; shares compounds with LAP4 TOR yeast; S. cerevisiae AGP1-GFP strain, flow cytometry GFP, 3 h; percent response vs DMSO, % at 10 µM; 590 tested, under 10 active;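 active = over 150 percent of DMSO response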;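 note: median GFP channel fluorescence over all cells without mother daughter split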
s288c autofluor – yeast s288c autofluorescence artifact, counter-screen; shares compounds with LAP4 TOR yeast; S. cerevisiae s288c, 520 nm autofluorescence, flow cytometry, 3 h; stronger effect = higher value; zero means same as solvent-only cells; fluorescence change (kMESF span) at 33 µM; 610 tested, under 10 active; AID 2757;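 active = fluorescence span over the dose series, or activity score, above about 33, limit read from the data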
Yeast autofl DR – counter-screen for autofluorescence of TOR hits in yeast s288c; shares compounds with LAP4 TOR yeast; S. cerevisiae s288c parental, compound autofluorescence, flow cytometry, 3 h; fluorescence change (span) at 33 µM; 110 tested, under 10 active;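 active = fluorescence change span, or the activity score built from it, above 25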
TORC1 bypass gr – wildtype yeast growth loss with TORC1 bypass cells unaffected. shares compounds with LAP4 TOR yeast. S. cerevisiae BY4741 spot growth rating, 48-72 h; stronger effect = lower value. growth rating (0-3) at 30 µM. 120 tested, under 10 active;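 active = growth rating at most 1 for wild type yeast while the TORC1 bypass strain still grows fully, rated 3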
Large screens that a line does not name were inactive (follow-up assays come after a bar, where shown). This is a sample that favours compounds with a hit; in the whole collection about 0.92% have one here.

CC1=CC(=O)C(C(C)C)=C/C1=N/OS(=O)(=O)c1ccccc1	LAP4 TOR yeast 216 | s288c autofluor inactive
COc1cc2c(cc1OC)CN(C(=O)c1ccc(S(=O)(=O)N3CCCC3)cc1)CC2	none
CC1CCN(C(=O)c2ccccc2NC(=O)c2cccc(S(=O)(=O)N(C)C)c2)CC1	none
O=C(C[n+]1cc[nH]c1)c1ccc(Cl)cc1	none
CCOC(=O)N1CCC(NC(=O)c2ccc3c(c2)N=C(C)c2c(C)ccc(C)c2S3)CC1	none
CCOC(=O)COc1ccc2ccccc2c1/C=C/[N+](=O)[O-]	LAP4 TOR yeast 229.7 | LAP4-GFP pick2 292.6 | MEP2 cherry2 inactive | RPL19A GFP CP2 inactive | CIT2-GFP pick2 inactive | AGP1-GFP pick2 inactive | s288c autofluor inactive
CC(=O)c1sc2nc(-c3cccs3)ccc2c1N	LAP4 TOR yeast 175.5 | LAP4-GFP pick2 inactive | MEP2 cherry2 inactive | RPL19A GFP CP2 inactive | CIT2-GFP pick2 inactive | AGP1-GFP pick2 inactive
Cc1ccc(S(=O)(=O)N2CC(C(=O)O)=CC[C@H]2c2ccc(Cl)cc2)cc1	LAP4 TOR yeast 159 | LAP4-GFP pick2 inactive | MEP2 cherry2 inactive | RPL19A GFP CP2 inactive | CIT2-GFP pick2 inactive | AGP1-GFP pick2 inactive | s288c autofluor inactive
CSC1=NS(=O)(=O)c2c(C)nn(C)c2S1	LAP4 TOR yeast 154 | s288c autofluor inactive | Yeast autofl DR inactive | TORC1 bypass gr inactive
COc1ccc(-c2cc(C(=O)N3CCN(C(c4ccccc4)c4ccccc4)CC3)no2)cc1OC	none
O=C(O)Cn1c(=O)c2c(c3ccccc31)CCC2	MEP2 TOR yeast 881 | LAP4-GFP pick2 inactive | MEP2 cherry2 inactive | RPL19A GFP CP2 inactive | CIT2-GFP pick2 inactive | AGP1-GFP pick2 inactive
Cc1nc(N2CCN(S(=O)(=O)c3ccccc3C#N)CC2)c2c(-c3cccs3)csc2n1	none
O=C(O)c1ccc(COc2ccccc2C=C2C(=O)c3ccccc3C2=O)cc1	none | LAP4-GFP pick2 inactive | MEP2 cherry2 inactive | RPL19A GFP CP2 inactive | CIT2-GFP pick2 inactive | AGP1-GFP pick2 inactive | s288c autofluor inactive
O=C(/C=C/c1ccccc1)NC(=S)NNC(=O)Cc1cccs1	none | LAP4-GFP pick2 inactive | MEP2 cherry2 inactive | RPL19A GFP CP2 inactive | CIT2-GFP pick2 inactive | AGP1-GFP pick2 inactive | s288c autofluor inactive
CCOC(=O)C(C(=O)OCC)C(C(=O)OCC)N1CCOCC1 (configuration not stated)	LAP4 TOR yeast 180 | s288c autofluor inactive
N/C(Cc1ccc(Cl)cc1Cl)=N\OC(=O)c1cccs1	LAP4 TOR yeast 217 | LAP4-GFP pick2 197 | MEP2 cherry2 159 | RPL19A GFP CP2 inactive | CIT2-GFP pick2 186 | AGP1-GFP pick2 inactive | s288c autofluor inactive
Cn1nc([N+](=O)[O-])nc1Oc1ccc(C(C)(C)C)cc1	none
Cc1ccc2nc3c(cc(C(=O)NCC4CCCO4)c(=N)n3C3CCCC3)c(=O)n2c1 (configuration not stated)	none | LAP4-GFP pick2 inactive | MEP2 cherry2 inactive | RPL19A GFP CP2 inactive | CIT2-GFP pick2 inactive | AGP1-GFP pick2 inactive
COc1cc(/C=C2/C(=O)c3cccc([N+](=O)[O-])c3C2=O)c(Br)cc1O	none | LAP4-GFP pick2 inactive | MEP2 cherry2 inactive | RPL19A GFP CP2 inactive | CIT2-GFP pick2 inactive | AGP1-GFP pick2 inactive | s288c autofluor inactive
CCOc1ccc(Cl)cc1S(=O)(=O)N1CCC(C(=O)NCc2ccco2)CC1	none
CCOC(=O)Cn1cc(/C=C/[N+](=O)[O-])c2ccccc21	LAP4 TOR yeast 154.2 | s288c autofluor inactive
CCCNC(=O)c1cc(S(=O)(=O)N2CCCCC2)c[nH]1	none
CC(=O)N1c2ccc(S(=O)(=O)N3CCC(C(=O)N4CCN(c5cccc(C(F)(F)F)c5)CC4)CC3)cc2CC1C (configuration not stated)	none
COc1cc(C(=O)NCc2nnc(SCC(=O)Nc3cc(C)on3)o2)cc(OC)c1OC	none
CC(C)Cn1c(=O)c(C(=O)Nc2ccncc2)c(O)c2ccccc21	RPL19A TOR yeast 48.1 | s288c autofluor inactive
Cc1cc(C)nc(SC2=CS(=O)(=O)c3ccccc32)n1	none
NS(=O)(=O)c1ccc(N2N=C(c3ccccc3)CC2c2ccccc2)cc1 (configuration not stated)	none
O=[N+]([O-])c1cc(CN2CCN(c3cccc(C(F)(F)F)c3)CC2)c2cccnc2c1O	LAP4 TOR yeast 213.6 (no result: AGP1-GFP MLPCN) | s288c autofluor inactive
CC(=O)c1ccc(N2CCN(C(=O)C3CCN(S(=O)(=O)c4ccc5c(c4)CC(C)N5C(C)=O)CC3)CC2)cc1 (configuration not stated)	LAP4 TOR yeast 183 | LAP4-GFP pick2 inactive | MEP2 cherry2 inactive | RPL19A GFP CP2 inactive | CIT2-GFP pick2 inactive | AGP1-GFP pick2 inactive
CC12CCC(C(=O)N3CCCc4ccccc43)(CC1=O)C2(C)C (configuration not stated)	none
O=c1c2c(nc3cc(-c4ccc(Cl)cc4)[nH]n13)CCS2	none
COc1ccc(NC(=O)CN(C)C(=O)C2(c3ccccc3)CCCC2)cc1	LAP4 TOR yeast 152.2 | LAP4-GFP pick2 inactive | MEP2 cherry2 inactive | RPL19A GFP CP2 inactive | CIT2-GFP pick2 inactive | AGP1-GFP pick2 inactive
COc1ccc([C@@H]2CC=C(C(=O)O)CN2S(=O)(=O)c2ccc(Cl)cc2)cc1	none
CC1CCN(C(=O)C(=O)Nc2sc3c(c2C(N)=O)CC(C)(C)OC3)CC1	none
Cc1ccc(-n2c(C)cc(C(=O)COC(=O)c3ccc[nH]c3=O)c2C)cc1C	none
O=C(COc1ncnc2ccccc12)Nc1cc([N+](=O)[O-])ccc1F	none
C#CCOCCOCCOCCNc1nc(N2CCN(C(=O)CCCCCCCCCCNC(=O)Cn3cc(C[C@@H](C)O)nn3)CC2)nc(N2CCN(C(=O)CCCCCCCCCCNC(=O)[C@H](CCCN=C(N)N)n3cc(C[C@@H](C)CC)nn3)CC2)n1	LAP4 TOR yeast 183 | LAP4-GFP pick2 inactive | MEP2 cherry2 inactive | RPL19A GFP CP2 inactive | CIT2-GFP pick2 inactive | AGP1-GFP pick2 inactive
C=CCSC1=NNC(c2ccc(C(C)(C)C)cc2)=NN1	none
